In PubChem BioAssay AID463173 (ICCB-Longwood Screening Facility, Harvard Medical School, 2010):
Among all 52,000 compounds or so, about 4,300 (8.3%) were called active. Cut-off read from the data, not from the text of the source: active = survival mostly below about 52% (no sharp cut-off); inactive = mostly above about 56%. The full list was thinned out, with actives kept by preference.

system: DeltatarO mutant; test: S. aureus survival, RN4220 and DeltatarO strains – OD600, teichoic acid synthesis inhibitors, primary screen (AID 463173); details: S. aureus RN4220 wild type/DeltatarO growth, OD600, 18 h, hits give low values, screened at 18.75 µg/mL (by protocol)

Structure (SMILES) | survival
COc1ccc(CCNC(=O)C(=O)NCC(c2ccco2)S(=O)(=O)c2ccc(C)cc2)cc1 (stereo not given) | 134% (inactive)
CCOC(=O)c1cccc(-n2nnc3c(sc4nc(C)c(Br)c(C)c43)c2=O)c1 | 92% (inactive)
CCOc1ccc(-n2nc3ccc(NC(=O)c4ccc(-c5cccc(Cl)c5)o4)cc3n2)cc1 | 45% (active)
Cc1ccc(C(=O)Nc2nnc(S(=O)(=O)N(C)Cc3ccc(F)cc3)s2)cc1 | 60% (inactive)
COc1cc2ccccc2cc1C(=O)Nc1ccc2oc(-c3ccc(F)cc3)nc2c1 | 43% (active)
COc1cccc(-n2c(C)nc3c(cnn3-c3ccc(C)c(C)c3)c2=O)c1 | 50% (active)
CCOC(=O)N1CCC(NC(=O)c2cnn(-c3ccc(C)cc3C)c2C2CCN(C(=O)OC(C)(C)C)CC2)CC1 | 124% (inactive)
Cc1ccc(-c2nc3ncccn3c2Nc2ccc3c(c2)OCCO3)cc1 | 79% (inactive)
CC(=O)c1cccc(Nc2ccc3cc(S(=O)(=O)N4CCCC4)ccc3n2)c1 | 101% (inactive)
COc1cc(Cl)c(NC(=O)c2cc(CN3CCCC3)on2)c(OC)c1 | 94% (inactive)
COc1ccc(-c2cc(C(F)(F)F)nc(SCCC(=O)Nc3ccccc3F)n2)cc1 | 77% (inactive)
CC(=O)c1ccc(C(=O)N(Cc2cccnc2)c2nc3c(C)c(C)ccc3s2)cc1 | -1% (active)
CC(Oc1ccc(F)cc1)C(=O)Nc1nc(-c2ccc(F)cc2)ns1 (stereo not given) | -2% (active)
Cc1ccccc1OCCSc1nc(C)c(Cc2ccccc2)c(=O)[nH]1 | 97% (inactive)
CCOc1ccccc1N1CC(c2nc3ccccc3n2CCCOc2ccccc2)CC1=O (stereo not given) | 68% (inactive)
Cc1cc(NC(=O)c2ccc(NC(=O)C(C)C)cc2)no1 | 72% (active)
Cc1cn2c(=O)cc(COC(=O)c3cccc(NC(=O)c4ccc(C(C)(C)C)cc4)c3)nc2s1 | 103% (inactive)
CCOCCCNc1nc2cc(OC)c(OC)cc2c2nc(-c3ccccc3)nn12 | 44% (active)
CCCc1ccc(OCC(=O)Nc2sc(C(=O)OCC)c(C)c2C(=O)OCC)cc1 | 82% (inactive)
CC(C)c1ccc(C2=CC(c3ccc(C(C)C)cc3)n3nnnc3N2)cc1 (stereo not given) | 67% (inactive)
Cc1ccccc1S(=O)(=O)Cc1ccc(C(=O)NCCc2ccccc2)o1 | 76% (inactive)
Cc1ccc(-c2nc3ccccc3[nH]2)cc1NC(=O)COc1cccc(C)c1C | 43% (inactive)
O=C1CSC(c2ccccc2)N1Nc1nc(N2CCOCC2)nc(N2CCOCC2)n1 (stereo not given) | 101% (inactive)
Cc1cc(C)cc(C(=O)Nc2ccc(-c3nc4ncccc4o3)cc2)c1 | 56% (inactive)

Structure (SMILES) | survival
O=C(COc1ccccc1F)Nc1ccc2oc(-c3cccc(Cl)c3)nc2c1 | 102% (inactive)
CC(NC(=O)c1ccc2c(c1)CCN2S(=O)(=O)c1ccccc1)c1ccccc1 (stereo not given) | 37% (active)
CCOc1ccccc1CNC(=O)CN1C(=O)C2CCCCN2c2ccc(C(=O)N(C)C)cc21 (stereo not given) | 120% (inactive)
Cc1cccc(C(c2sc3nc(-c4ccco4)nn3c2O)N2CCN(c3ccccc3F)CC2)c1 (stereo not given) | 67% (inactive)
CCOC(=O)c1ccccc1NC(=O)CN1CCCN(Cc2cc(C)ccc2C)S1(=O)=O | 126% (inactive)
CC(=O)N(Cc1ccccc1)Cc1cc2cc(C)ccc2n2nnnc12 | 77% (inactive)
CCSc1oc(-c2ccco2)nc1S(=O)(=O)c1ccc(Br)cc1 | 54% (inactive)
OC1COCc2nc3ccccc3n2C1 (stereo not given) | 57% (active)
O=S(=O)(Nc1nc2ccccc2nc1Nc1ccccc1Br)c1ccccc1 | 112% (inactive)
CCCOc1ccc(-c2nc3ccc(Br)cc3c(=O)o2)cc1 | 81% (inactive)
Cc1c(C(=O)NCc2ccc(Cl)cc2)sc2nc3n(c(=O)c12)CCC3 | 102% (inactive)
Cc1ccc(CCNC(=O)c2nn(C)c3c2CSc2ccccc2-3)cc1 | 82% (inactive)
COc1ccc(CCNC(=O)CCn2c(=O)c3cccn3c3ccc(F)cc32)cc1OC | 45% (active)
CC(=O)N1CCc2c(sc3c2c(=O)n(-c2ccc(F)cc2)c(=O)n3Cc2ccc(C#N)cc2)C1 | 107% (inactive)
Oc1ccccc1-c1nc2cnccn2c1Nc1ccc(Cl)cc1 | 15% (active)
CCN(C(=O)CSc1nc2ccccc2n1CC(=O)Nc1ccc(F)cc1F)c1ccccc1 | 77% (inactive)
OCc1cnc(SCc2ccccc2F)n1Cc1ccc(F)cc1 | 87% (inactive)
CC1CCC(Nc2ncnc3onc(-c4ccc(F)cc4)c23)CC1 (stereo not given) | 82% (inactive)
COc1ccccc1NC(=O)c1ccc2[nH]c(C)cc(=O)c2c1 | 77% (inactive)
COc1ccccc1CNS(=O)(=O)c1cc(Br)cc2c1N(C(=O)C1CC1)CC2 | 58% (inactive)
COc1ccccc1NC(=O)CN1C(=O)CCSc2ccccc21 | 89% (inactive)
COc1ccc(CCNC(=O)CCCn2c(=O)c3ccccc3n(Cc3c(C)cc(C)cc3C)c2=O)cc1OC | 89% (inactive)
CCOc1ccc(NC(=O)c2ccc3c(SCC(=O)O)c4c(nc3c2)CCC4)cc1 | 90% (inactive)
O=C(OCc1ccccc1)Sc1nnc(-c2ccccc2Cl)o1 | 90% (inactive)

Structure (SMILES) | survival
COc1ccccc1C(=O)Nc1ccc(NC(=O)c2cccs2)cc1 | 51% (inactive)
O=C(CSc1nc2c(c(=O)[nH]1)CCCC2)Nc1ccc(Br)cc1 | 58% (inactive)
Cc1ccc(CNC(=O)C(C)n2nc(C)n3c(cc4sccc43)c2=O)cc1 (stereo not given) | 111% (inactive)
COc1cccc(C(=O)NCC(C)C)c1 | 81% (inactive)
CCOC(=O)c1c(C)sc(-c2c(-c3ccc(OC)c(F)c3)[nH]c3c2c(=O)[nH]c(=O)n3C)c1O | 117% (inactive)
CN(c1ccccc1)S(=O)(=O)c1nnc(NC(=O)COc2ccccc2)s1 | 56% (inactive)
Cc1ccc(S(=O)(=O)Nc2cccc(-c3cn4cccc(C)c4n3)c2)c(C)c1 | 75% (inactive)
CN(C)/C=C(\C#N)c1nc2ccccc2[nH]1 | 73% (inactive)
O=C(CSc1cn(CC(=O)N2CCCCC2)c2ccccc12)NCc1ccccc1 | 87% (inactive)
Cc1noc(C)c1S(=O)(=O)N(CC(=O)Nc1ccc(C(F)(F)F)cc1)c1ccc(C(C)C)cc1 | 55% (inactive)
CCOC(=O)c1ccccc1NC(=O)N(C(C)C)C1CCN(C(C)=O)CC1 | 73% (inactive)
O=C(Nc1sc2c(c1C(=O)N1CCCCC1)CCCC2)c1ccccc1Cl | 69% (inactive)
CC1CCC(NC(=O)c2cc3c(Cl)nc4ccccc4c3s2)CC1 (stereo not given) | 87% (inactive)
O=C(Nc1nc2c(s1)CCCCCC2)Nc1ccc(F)cc1F | 0% (active)
NS(=O)(=O)c1ccc(CCNc2nc3c(-c4cccc(F)c4)nnn3c3ccc(Cl)cc23)cc1 | 65% (inactive)
CC(C)c1ccc(Cn2c(COc3ccccc3)nc3ccccc32)cc1 | -1% (active)
O=C(c1ccc(F)cc1)n1nc(-c2cccnc2)nc1NCc1ccccc1 | 71% (inactive)
Cc1ccc(-c2nc3sccn3c2Nc2ccccc2C)cc1 | 48% (inactive)
CCCNC(=O)CSc1cn(CC(=O)N2CCCCCC2)c2ccccc12 | 84% (inactive)
CCOC(=O)c1ccc(NC(=O)C(=O)NCc2ccco2)cc1 | 63% (inactive)
COc1ccc(C(=O)Nc2cccc(OCc3cc(=O)n4c5c(sc4n3)CCCC5)c2)cc1 | 55% (inactive)
Cc1ccccc1OCC(=O)Nc1ccc(-c2nc3cc(Cl)cc(Cl)c3o2)cc1 | 62% (inactive)
Cc1cccc(NC(=O)c2cc3c(=O)n(Cc4cccnc4)ccc3nc2C)c1 | 0% (active)
Cc1ccc(C(=O)O)cc1-n1c(C)ccc1-c1ccccc1 | 59% (inactive)

Structure (SMILES) | survival
Cn1c(=O)c2c(-c3ccccc3)n3c(c2n(C)c1=O)C(c1ccccc1[N+](=O)[O-])Nc1ccccc1-3 (stereo not given) | 79% (inactive)
O=C(c1ccccc1Cl)N(Cc1ccco1)c1ccccn1 | 55% (inactive)
O=C(COc1ccc(Cl)cc1Cl)Nc1ccc(C(=O)OC2CCCCC2)cc1 | 57% (inactive)
CCc1cccc(C)c1NC(=O)Cn1ccn(Cc2ccc(Cl)cc2)c(=O)c1=O | 41% (active)
Cc1ccc(C)c(N2CCN(C(=O)C3CCN(C(=O)c4cc5sccc5n4C)CC3)CC2)c1 | 54% (inactive)
CCc1ccc(NC(=O)Cn2c(=O)n(CCC(C)C)c(=O)c3cccnc32)cc1 | 76% (inactive)
CNS(=O)(=O)c1cn(CC(=O)Nc2ccc(F)cc2F)cc1S(=O)(=O)NC | 0% (active)
CCCC(=O)Nc1nnc(CCC)s1 | 80% (inactive)
Cc1sc2ncn(CC(=O)N3CCN(c4ccccc4F)CC3)c(=O)c2c1S(=O)(=O)N1CCC(C)CC1 | 74% (inactive)
O=C(C1CCN(c2ncnc3c2nc2n3CCCCC2)CC1)N1CCN(c2cccc(Cl)c2)CC1 | 64% (inactive)
COc1ccc(NC(=O)CN(C)S(=O)(=O)c2ccc3nc(C)sc3c2)cc1Cl | 82% (inactive)
Cc1ccccc1CN1c2ccccc2-c2nc(SCC(=O)NCc3ccccc3)ncc2S1(=O)=O | 20% (active)
CC(C)(C)Sc1ccc(SC#N)s1 | 1% (active)
COC(=O)c1c(NC(=O)c2ccccc2C(=O)O)sc2c1CCCC2 | 92% (inactive)
Cc1ccc(S(=O)(=O)Nc2c(C)nc3nc(C)[nH]n3c2=O)c(C)c1 | 117% (inactive)
CCN(CC)C(=O)Cn1c(SCC(=O)Nc2ccc(F)cc2)nc2ccccc21 | 100% (inactive)
O=C(CCn1c(=O)c2cccn2c2ccc(F)cc21)NCCc1ccccc1 | 42% (active)
Cc1nnc(SCC(=O)O)n1N | 114% (inactive)
COc1ccc(NC(=O)CSc2nc(-c3ccco3)cc(C(F)(F)F)n2)cc1 | 86% (inactive)
CCCN1C(=O)C(Cc2nc3ccccc3c(=O)n2-c2cccc(C)c2)c2ccccc21 (stereo not given) | 36% (active)
CCCCCn1c(CNC(=O)c2ccccc2)nc2ccccc21 | 67% (inactive)
Cc1ccc(-c2cc(NC(=O)C(C)Oc3ccccc3F)on2)cc1 (stereo not given) | 33% (active)
COc1ccccc1NC(=O)c1oc2ccccc2c1NC(=O)c1c(F)cccc1F | 51% (inactive)
